Screening results (PubChem)
GDH-TPI inh: counter-screen for M. tuberculosis FBA inhibitors: GDH-TPI coupled enzymes | GDH-TPI coupled enzyme counterscreen, NADH absorbance | inhibition, % at 4.8 µM | AID 588335 | 360,000 tested, 1.2% active; in the data active means inhibition above about 30%;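 further: 0% = DMSO wells and 100% = wells lacking the enzyme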
Mtb FBA inh: Mtb fructose-bisphosphate aldolase inhibition. purified M. tuberculosis FBA, fluorescence read-out. inhibition, % at 1 µM. 360,000 tested, 2.3% active. AID 588726; in the data active means inhibition above about 27%;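 further: 0% = vehicle and 100% = reference inhibitor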
Mtb betalactam: beta-lactam sensitization of Mtb H37Rv; M. tuberculosis H37Rv growth with meropenem, percent inhibition; inhibition, % at 25 µM; 330,000 tested, 0.27% active; AID 434955;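 further: growth measured after seven days incubation then overnight dye step; 0% = bacteria only wells and 100% = bacteria with antibiotic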
Mtb UGM inh: blocks M. tuberculosis UGM enzyme | 320,000 tested, 0.06% active | AID 504406 | purified UGM, fluorescence polarization probe displacement | inhibition, % at 10 µM | P9WIQ1; in the data active means inhibition above about 10%, passing the limit was not always enough
Rv3671c inh: Rv3671c (M. tuberculosis) protease inhibition; P9WHR9; inhibition, % at 5.96 µM; 320,000 tested, 0.048% active; in the data active means inhibition above about 38%;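 further: extracellular domain of Rv3671c used as enzyme; 0% = enzyme with DMSO and 100% = no enzyme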
Target sequence (P9WHR9 whole entry, looked up, the tested form may be a part): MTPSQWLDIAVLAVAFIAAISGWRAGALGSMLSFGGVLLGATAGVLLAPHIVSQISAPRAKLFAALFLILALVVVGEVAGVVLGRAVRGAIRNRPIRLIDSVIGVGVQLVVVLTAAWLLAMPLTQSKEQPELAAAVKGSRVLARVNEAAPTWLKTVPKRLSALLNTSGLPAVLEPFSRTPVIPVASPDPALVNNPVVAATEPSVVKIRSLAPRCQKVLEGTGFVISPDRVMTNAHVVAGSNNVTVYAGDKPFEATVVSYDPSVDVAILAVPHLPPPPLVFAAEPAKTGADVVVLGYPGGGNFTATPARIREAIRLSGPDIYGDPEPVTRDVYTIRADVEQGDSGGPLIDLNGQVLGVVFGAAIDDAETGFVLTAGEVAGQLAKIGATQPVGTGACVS
RecA splice inh: Mtb RecA intein splicing inhibition; P9WHJ3; cell-free RecA intein splicing, fluorescence; inhibition, % (no concentration beside the values); 290,000 tested, 0.75% active; AID 2221; in the data active means inhibition above about 30%;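 further: 0% = vehicle wells and 100% = reference inhibitor control wells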
GFP chromophore: counter-screen GFP chromophore formation inhibition | shares compounds with RecA splice inh | cell-free GFP chromophore formation, fluorescence | EC50, µM | 2,100 tested, 83% active | AID 434968
Numbers without * were called inactive; nt = no result given. Rows were chosen to be rich in hits. Some 4% of all compounds tested hit in one or more screens of this group. Unless noted, how the calls were made is not given here.

SMILES	GDH-TPI inh	Mtb FBA inh	Mtb betalactam	Mtb UGM inh	Rv3671c inh	RecA splice inh	GFP chromophore
N#CC(C#N)C(c1ccsc1)c1c(-c2ccccc2)[nH][nH]c1=O (stereo unspecified)	11	1	-2	1	-8	86*	7.6*
O=C(O)/C=C/C(=O)Nc1ccc(C2(c3ccc(NC(=O)/C=C/C(=O)O)cc3)c3ccccc3-c3ccccc32)cc1	-7	0	-2	-4	17	71*	27*
CCC(=O)c1cn(/C(=C\C(=O)OC(C)(C)C)CCC(OC)OC)cc1CC	-4	2	-2	0	-8	0	nt
C/C(=N\NC(=O)Cc1cc(=O)[nH][nH]1)c1cccc([N+](=O)[O-])c1	-3	-1	-5	1	-3	88*	8.8*
CCCc1cc(=O)oc2c(CN3CCCC3)c(O)ccc12	20	nt	-8	0	0	-80	nt
CC(C)CN(CCCNC(=O)CN1N=C(c2ccc(Cl)cc2)CCC1=O)CC(C)C	1	1	0	1	1	1	nt
CCCCCCN(C(=O)CCl)c1ccccc1	-8	2	99	1	2	54*	19*
Cc1ccccc1OCC(=O)Nc1ccccc1N1CCCCC1	3	-1	nt	1	-5	32*	>38
O=C(/C=C/[C@H]1O[C@@H](n2ccc(=O)[nH]c2=O)[C@H](O)[C@@H]1O)NCCN1CCOCC1	nt	-2	nt	nt	nt	nt	nt
COc1cc(Br)cc2cc(C(=O)NCC3CCCO3)c(=O)oc12 (stereo unspecified)	4	2	24	3	-4	-1	nt
CCCCC(=O)NC(c1cccc([N+](=O)[O-])c1)c1c(OC(C)=O)ccc2ccccc12 (stereo unspecified)	-4	-1	-22	1	-7	35*	>38
C=C1C2=C(C(=O)N1OC)[C@@H](O)[C@@](C)(O)[C@@H](CCCCC)O2	nt	3	nt	nt	nt	nt	nt
Cc1ccc2ccccc2c1C(O)c1ncc(-c2ccccc2F)[nH]1 (stereo unspecified)	4	4	nt	nt	nt	nt	nt
CCc1ccc(S(=O)(=O)Nc2cc(SCC(=O)O)c(O)c3ccccc23)cc1	8	2	4	1	-114	94*	0.7*
O=[N+]([O-])c1cc(S(=O)(=O)C(F)(F)F)ccc1Sc1nc2ccccc2s1	4	-2	99	-2	-2	85*	0.25*
COc1ccc(CNC(=O)CCn2c(C)csc2=O)cc1	-4	-1	-1	3	-12	nt	nt
CCC(=O)N(C1=C(NC)C(=O)c2ccccc2C1=O)C(C)C	4	-7	5	1	-38	45*	39*
c1cnn(-c2cncc(-n3cccn3)n2)c1	32*	16	-7	0	4	-1	nt
O=C(CCl)N(CCc1ccccc1)CCc1ccccc1	6	5	99	5	6	74*	20*
O=C(NCC(=O)N1CCCC(C(F)(F)F)C1)c1ccco1 (stereo unspecified)	2	-2	-6	-3	-4	nt	nt
O=c1cc(-c2ccccc2)[nH]n1-c1ccc([N+](=O)[O-])cc1	19	-2	-4	-4	-11	46*	30*
COCCCn1c(N)c(C(=O)Nc2ccccc2)c2nc3ccccc3nc21	-1	4	7	2	5	1	nt
Cc1ccc(C)c(S(=O)(=O)Nc2ccc(O)c3ccccc23)c1	14	1	7	1	-13	95*	0.23*
CCCn1c(CCNC(=O)c2ccco2)nc2ccccc21	4	6	-5	0	-8	2	nt
Cc1ccc(S(=O)(=O)N2CCN(C(=O)c3ccccc3Cc3ccccc3)CC2)c(C)c1	-2	-1	2	0	2	30*	>38
SMILES	GDH-TPI inh	Mtb FBA inh	Mtb betalactam	Mtb UGM inh	Rv3671c inh	RecA splice inh	GFP chromophore
COc1ccccc1CNC(=O)c1ccccc1C(=O)NC(CC(C)C)C(=O)NCc1ccccc1OC (stereo unspecified)	-5	-7	6	-1	-1	-2	nt
CN1CCN(Cc2cc(=O)oc3ccc(Cl)cc23)CC1	12	3	2	-1	-4	48*	>38
C[C@H](CO)N1C[C@H](C)[C@@H](CN(C)S(=O)(=O)c2ccc(-n3cccn3)cc2)OCc2cnnn2CCCC1=O	8	1	nt	nt	nt	nt	nt
COc1ccc(-c2csc(C(C)(O)c3cccc(F)c3)n2)cc1 (stereo unspecified)	10	2	nt	nt	nt	nt	nt
Cc1ccc2nc3c(cc(C(=O)NC4CCCC4)c(=N)n3CCCn3ccnc3)c(=O)n2c1	nt	nt	-1	2	1	-245	nt
Cc1c(C)n(O)c2ccc3nonc3c12	10	5	-2	5	3	56*	24*
C/C(CC(=O)Nc1ccccc1[N+](=O)[O-])=N\NC(=O)COc1ccccc1C	9	-1	-7	-1	-3	69*	21*
Cn1[nH]c(CSc2ccc(Cl)cc2)cc1=O	-9	-4	-8	-2	-9	93*	27*
N#CC(C#N)=C(C#N)c1ccc(Nc2ccccc2)cc1	8	1	11	0	-2	52*	4.6*
O=C1NCCCC2c3c(cc(Br)c(O)c3Br)OC12N1CCCCC1 (stereo unspecified)	6	1	9	-3	4	38*	5.5*
Cc1ccc(S(=O)(=O)N(CC2CO2)c2cc(Cl)ccc2Cl)cc1 (stereo unspecified)	-7	1	-3	0	-5	29	nt
COc1ccc(C(=O)N/N=C\c2coc3ccc(Cl)cc3c2=O)cc1	9	0	-4	-3	-12	37*	38*
O=C1C(Cl)=C(N2CCCCC2)C(=O)N1c1ccccc1	1	-6	nt	2	-11	41*	8.8*
CC(=O)OCCCNc1cc(SCc2ccco2)c2nonc2c1[N+](=O)[O-]	17	-4	98	3	-22	78*	14*
Cc1ccccc1C(NC(=O)C1CCN(Cc2ccc(Oc3ccccc3)cc2)CC1)c1ccsc1 (stereo unspecified)	9	-2	nt	nt	nt	nt	nt
O=C(NCc1ccc2c(c1)OCO2)c1nc(S(=O)(=O)Cc2ccccc2F)ncc1Cl	5	0	-1	-3	3	37*	8.9*
CCOC(=O)CN1C(=O)N[C@@H](c2cccc(C(F)(F)F)c2)C(C(C)=O)=C1C	11	0	-9	-2	-9	35*	>38
CCCCn1c(N)c(N(C)C(=O)c2c(C)nn(-c3ccccc3)c2C)c(=O)[nH]c1=O	-2	1	-4	1	0	nt	nt
COc1cccc(CNC(=O)C2CCCN(S(C)(=O)=O)C2)c1 (stereo unspecified)	11	2	-2	0	-2	1	nt
COc1ccc2nc(-c3ccco3)c(-c3ccco3)nc2c1	6	4	0	2	-1	-92	nt
COc1ccc(NC(=O)c2sc(=O)n(Cc3ccc(F)c(Cl)c3)c2C)cc1OC	-3	-1	nt	nt	nt	nt	nt
O=C(Nc1ccc(F)c(Cl)c1)c1csc(COCCO)n1	-1	0	nt	nt	nt	nt	nt
